# Test results: ChEMBL document CHEMBL1961873, “Compounds: GSK PKIS; Assays: Nanosyn kinase panel” (2012)
# Tests used:
# [1] = target: Death-associated protein kinase 1 (Homo sapiens) (UniProt P53355); settings: at 1 µM;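 also: each value is a mean inhibition figure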
# [2] = target: T1, Serine/threonine-protein kinase DCLK2 (Homo sapiens) (UniProt Q8N568); settings: at 0.1 µM
# T1 sequence (whole entry): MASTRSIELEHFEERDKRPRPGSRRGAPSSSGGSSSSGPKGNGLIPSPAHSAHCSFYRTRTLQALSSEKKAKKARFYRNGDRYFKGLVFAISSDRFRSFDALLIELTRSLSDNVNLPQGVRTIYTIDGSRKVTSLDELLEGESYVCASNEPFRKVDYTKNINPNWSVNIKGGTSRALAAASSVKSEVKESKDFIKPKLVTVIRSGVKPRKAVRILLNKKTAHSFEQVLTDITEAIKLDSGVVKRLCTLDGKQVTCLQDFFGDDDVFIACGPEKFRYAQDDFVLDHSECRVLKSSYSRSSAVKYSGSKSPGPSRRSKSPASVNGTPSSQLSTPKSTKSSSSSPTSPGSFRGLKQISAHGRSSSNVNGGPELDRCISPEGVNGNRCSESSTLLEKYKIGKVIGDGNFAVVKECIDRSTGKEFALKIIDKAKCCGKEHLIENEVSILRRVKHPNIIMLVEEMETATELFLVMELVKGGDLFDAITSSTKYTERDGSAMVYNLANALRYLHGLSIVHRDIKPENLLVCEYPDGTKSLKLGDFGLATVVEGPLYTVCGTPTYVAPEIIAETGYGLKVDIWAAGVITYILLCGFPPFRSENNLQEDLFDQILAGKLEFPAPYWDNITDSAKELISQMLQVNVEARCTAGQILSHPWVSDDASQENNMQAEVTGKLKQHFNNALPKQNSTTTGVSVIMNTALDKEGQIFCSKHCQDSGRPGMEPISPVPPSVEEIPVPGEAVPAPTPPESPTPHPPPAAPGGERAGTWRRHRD
# [3] = target: T1, Serine/threonine-protein kinase DCLK2 (Homo sapiens); settings: at 1 µM
# [4] = target: MAP kinase-activated protein kinase 2 (Homo sapiens) (UniProt P49137); settings: at 0.1 µM
# Chain of MAP kinase-activated protein kinase 2 (Homo sapiens) (P49137 whole entry, looked up): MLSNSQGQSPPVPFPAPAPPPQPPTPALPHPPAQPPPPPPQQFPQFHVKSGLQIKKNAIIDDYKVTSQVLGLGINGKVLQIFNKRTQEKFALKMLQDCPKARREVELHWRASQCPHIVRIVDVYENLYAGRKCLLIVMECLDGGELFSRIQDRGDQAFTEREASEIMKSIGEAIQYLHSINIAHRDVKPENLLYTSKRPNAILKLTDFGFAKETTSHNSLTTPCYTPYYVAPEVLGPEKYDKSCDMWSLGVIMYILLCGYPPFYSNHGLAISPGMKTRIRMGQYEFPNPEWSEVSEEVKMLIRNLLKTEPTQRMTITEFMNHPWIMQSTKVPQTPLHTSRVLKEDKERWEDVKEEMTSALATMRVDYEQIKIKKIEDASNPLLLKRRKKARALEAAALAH
# [5] = target: MAP kinase-activated protein kinase 2 (Homo sapiens) (UniProt P49137); settings: at 1 µM
# [6] = target: MAP kinase-activated protein kinase 3 (Homo sapiens) (UniProt Q16644); settings: at 0.1 µM
# Chain of MAP kinase-activated protein kinase 3 (Homo sapiens) (Q16644 whole entry, looked up): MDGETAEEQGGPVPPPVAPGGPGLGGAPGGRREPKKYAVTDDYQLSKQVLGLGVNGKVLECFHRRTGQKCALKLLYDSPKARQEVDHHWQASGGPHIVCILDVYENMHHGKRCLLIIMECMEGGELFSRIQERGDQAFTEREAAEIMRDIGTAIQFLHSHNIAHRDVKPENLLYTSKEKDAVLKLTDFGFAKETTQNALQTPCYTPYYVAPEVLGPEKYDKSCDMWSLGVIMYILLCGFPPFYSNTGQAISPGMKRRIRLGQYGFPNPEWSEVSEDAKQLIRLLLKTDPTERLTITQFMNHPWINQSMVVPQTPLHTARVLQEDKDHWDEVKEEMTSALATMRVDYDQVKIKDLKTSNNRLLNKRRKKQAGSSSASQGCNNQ
# [7] = target: MAP kinase-activated protein kinase 3 (Homo sapiens) (UniProt Q16644); settings: at 1 µM
# [8] = target: Serine/threonine-protein kinase MARK1 (Homo sapiens) (UniProt Q9P0L2); settings: at 0.1 µM
# Chain of Serine/threonine-protein kinase MARK1 (Homo sapiens) (Q9P0L2 whole entry, looked up): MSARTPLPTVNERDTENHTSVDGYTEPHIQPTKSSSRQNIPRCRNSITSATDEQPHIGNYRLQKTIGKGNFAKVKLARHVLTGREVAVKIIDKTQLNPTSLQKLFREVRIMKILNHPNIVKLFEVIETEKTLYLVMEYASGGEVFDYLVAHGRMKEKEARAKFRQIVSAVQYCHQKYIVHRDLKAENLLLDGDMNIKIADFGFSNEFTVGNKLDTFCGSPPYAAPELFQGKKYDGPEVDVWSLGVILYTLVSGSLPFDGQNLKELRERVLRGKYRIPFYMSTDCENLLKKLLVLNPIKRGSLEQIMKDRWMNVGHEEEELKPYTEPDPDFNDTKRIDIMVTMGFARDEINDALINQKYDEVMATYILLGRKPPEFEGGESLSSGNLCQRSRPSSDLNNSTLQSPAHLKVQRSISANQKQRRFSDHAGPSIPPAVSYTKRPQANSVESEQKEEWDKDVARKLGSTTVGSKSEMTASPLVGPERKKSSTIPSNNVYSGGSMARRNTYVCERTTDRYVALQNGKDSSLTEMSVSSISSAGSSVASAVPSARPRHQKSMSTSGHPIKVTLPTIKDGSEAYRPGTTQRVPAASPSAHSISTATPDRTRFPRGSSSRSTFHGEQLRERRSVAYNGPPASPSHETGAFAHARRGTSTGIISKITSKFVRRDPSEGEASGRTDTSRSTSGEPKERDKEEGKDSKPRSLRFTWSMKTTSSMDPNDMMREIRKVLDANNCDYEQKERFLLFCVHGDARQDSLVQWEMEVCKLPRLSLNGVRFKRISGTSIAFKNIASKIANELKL
# [9] = target: Serine/threonine-protein kinase MARK1 (Homo sapiens) (UniProt Q9P0L2); settings: at 1 µM
# [10] = target: MAP/microtubule affinity-regulating kinase 3 (Homo sapiens) (UniProt P27448); settings: at 0.1 µM
# [11] = target: MAP/microtubule affinity-regulating kinase 3 (Homo sapiens) (UniProt P27448); settings: at 1 µM
# [12] = target: T2, MAP/microtubule affinity-regulating kinase 4 (Homo sapiens) (UniProt Q96L34); settings: at 0.1 µM
# T2 sequence (whole entry): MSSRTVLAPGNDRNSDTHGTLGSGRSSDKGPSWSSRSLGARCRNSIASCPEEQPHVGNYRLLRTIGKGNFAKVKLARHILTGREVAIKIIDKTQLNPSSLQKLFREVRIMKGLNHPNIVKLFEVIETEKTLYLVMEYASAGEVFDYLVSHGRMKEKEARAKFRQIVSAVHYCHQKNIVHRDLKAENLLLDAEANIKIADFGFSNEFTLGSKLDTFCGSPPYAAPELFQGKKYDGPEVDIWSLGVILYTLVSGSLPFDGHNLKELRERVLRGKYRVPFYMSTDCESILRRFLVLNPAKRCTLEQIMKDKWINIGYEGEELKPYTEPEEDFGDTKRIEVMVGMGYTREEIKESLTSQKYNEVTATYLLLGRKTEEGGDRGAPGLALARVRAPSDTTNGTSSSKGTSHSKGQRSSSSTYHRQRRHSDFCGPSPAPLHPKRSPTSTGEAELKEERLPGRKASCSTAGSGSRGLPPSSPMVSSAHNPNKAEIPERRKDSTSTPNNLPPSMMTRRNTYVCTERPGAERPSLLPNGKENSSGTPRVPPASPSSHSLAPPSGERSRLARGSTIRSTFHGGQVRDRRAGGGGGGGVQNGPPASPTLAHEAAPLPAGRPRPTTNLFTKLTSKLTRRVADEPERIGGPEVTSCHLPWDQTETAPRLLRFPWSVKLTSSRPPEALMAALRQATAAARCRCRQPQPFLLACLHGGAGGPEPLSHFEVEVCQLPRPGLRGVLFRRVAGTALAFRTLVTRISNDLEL
# [13] = target: T2, MAP/microtubule affinity-regulating kinase 4 (Homo sapiens); settings: at 1 µM
# [14] = target: Maternal embryonic leucine zipper kinase (Homo sapiens) (UniProt Q14680); settings: at 0.1 µM
# Chain of Maternal embryonic leucine zipper kinase (Homo sapiens) (Q14680 whole entry, looked up): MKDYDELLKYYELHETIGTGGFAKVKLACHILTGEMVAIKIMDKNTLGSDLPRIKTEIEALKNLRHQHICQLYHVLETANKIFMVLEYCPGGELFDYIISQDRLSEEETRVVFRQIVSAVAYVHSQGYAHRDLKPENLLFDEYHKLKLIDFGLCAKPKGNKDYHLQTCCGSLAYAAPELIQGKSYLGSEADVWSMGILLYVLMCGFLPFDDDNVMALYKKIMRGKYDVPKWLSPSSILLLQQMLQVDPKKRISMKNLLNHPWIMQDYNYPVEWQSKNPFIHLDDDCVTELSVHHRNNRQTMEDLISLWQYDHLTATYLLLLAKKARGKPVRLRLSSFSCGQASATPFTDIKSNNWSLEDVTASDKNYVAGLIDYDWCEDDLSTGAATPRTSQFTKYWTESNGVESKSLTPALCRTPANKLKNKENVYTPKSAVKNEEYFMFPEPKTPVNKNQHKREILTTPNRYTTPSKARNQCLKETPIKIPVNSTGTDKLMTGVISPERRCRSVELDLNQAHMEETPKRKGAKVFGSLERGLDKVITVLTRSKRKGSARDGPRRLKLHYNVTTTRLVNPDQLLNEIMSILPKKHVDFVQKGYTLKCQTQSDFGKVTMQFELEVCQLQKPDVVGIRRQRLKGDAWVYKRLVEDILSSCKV
# [15] = target: Maternal embryonic leucine zipper kinase (Homo sapiens) (UniProt Q14680); settings: at 1 µM
# [16] = target: MAP kinase-interacting serine/threonine-protein kinase 1 (Homo sapiens) (UniProt Q9BUB5); settings: at 0.1 µM
# [17] = target: MAP kinase-interacting serine/threonine-protein kinase 1 (Homo sapiens) (UniProt Q9BUB5); settings: at 1 µM
# [18] = target: MAP kinase-interacting serine/threonine-protein kinase 2 (Homo sapiens) (UniProt Q9HBH9); settings: at 0.1 µM
# Chain of MAP kinase-interacting serine/threonine-protein kinase 2 (Homo sapiens) (Q9HBH9 whole entry, looked up): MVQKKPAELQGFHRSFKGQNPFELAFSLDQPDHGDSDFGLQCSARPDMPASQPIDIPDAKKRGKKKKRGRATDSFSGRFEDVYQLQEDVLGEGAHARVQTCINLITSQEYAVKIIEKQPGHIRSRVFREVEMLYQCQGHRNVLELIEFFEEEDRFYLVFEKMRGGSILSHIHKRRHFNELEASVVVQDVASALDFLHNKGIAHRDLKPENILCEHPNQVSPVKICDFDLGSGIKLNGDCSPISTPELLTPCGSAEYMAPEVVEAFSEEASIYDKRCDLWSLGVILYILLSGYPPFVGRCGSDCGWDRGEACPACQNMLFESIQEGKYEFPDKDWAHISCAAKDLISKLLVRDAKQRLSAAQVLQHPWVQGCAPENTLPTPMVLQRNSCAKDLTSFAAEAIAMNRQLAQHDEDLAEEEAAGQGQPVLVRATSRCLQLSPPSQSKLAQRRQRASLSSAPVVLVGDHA
# [19] = target: MAP kinase-interacting serine/threonine-protein kinase 2 (Homo sapiens) (UniProt Q9HBH9); settings: at 1 µM
# [20] = target: Serine/threonine-protein kinase MARK2 (Homo sapiens) (UniProt Q7KZI7); settings: at 0.1 µM;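 also: mean percent inhibition of PAR-1Balpha kinase activity, reported from the GSK PKIS screen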
# Chain of Serine/threonine-protein kinase MARK2 (Homo sapiens) (Q7KZI7 whole entry): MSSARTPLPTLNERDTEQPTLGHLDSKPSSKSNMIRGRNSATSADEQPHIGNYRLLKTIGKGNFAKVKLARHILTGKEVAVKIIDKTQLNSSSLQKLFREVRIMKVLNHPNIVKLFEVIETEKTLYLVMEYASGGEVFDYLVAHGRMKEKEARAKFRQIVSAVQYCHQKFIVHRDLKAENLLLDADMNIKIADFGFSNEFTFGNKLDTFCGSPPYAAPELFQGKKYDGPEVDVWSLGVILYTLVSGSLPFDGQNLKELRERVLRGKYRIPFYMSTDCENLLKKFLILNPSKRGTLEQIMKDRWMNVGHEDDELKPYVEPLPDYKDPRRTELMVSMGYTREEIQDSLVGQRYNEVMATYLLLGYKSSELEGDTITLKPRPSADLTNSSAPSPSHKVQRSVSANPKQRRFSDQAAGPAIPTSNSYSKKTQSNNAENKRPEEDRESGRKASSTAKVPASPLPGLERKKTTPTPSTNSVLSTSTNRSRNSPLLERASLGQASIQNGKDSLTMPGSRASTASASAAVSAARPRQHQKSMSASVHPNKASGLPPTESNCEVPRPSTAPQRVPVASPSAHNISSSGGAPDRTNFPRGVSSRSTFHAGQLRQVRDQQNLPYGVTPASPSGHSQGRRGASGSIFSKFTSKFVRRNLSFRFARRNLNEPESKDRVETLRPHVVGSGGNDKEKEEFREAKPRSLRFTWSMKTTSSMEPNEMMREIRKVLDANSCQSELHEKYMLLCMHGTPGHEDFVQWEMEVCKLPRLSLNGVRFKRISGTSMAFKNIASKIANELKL
# Chain of Death-associated protein kinase 1 (Homo sapiens) (P53355 whole entry, looked up): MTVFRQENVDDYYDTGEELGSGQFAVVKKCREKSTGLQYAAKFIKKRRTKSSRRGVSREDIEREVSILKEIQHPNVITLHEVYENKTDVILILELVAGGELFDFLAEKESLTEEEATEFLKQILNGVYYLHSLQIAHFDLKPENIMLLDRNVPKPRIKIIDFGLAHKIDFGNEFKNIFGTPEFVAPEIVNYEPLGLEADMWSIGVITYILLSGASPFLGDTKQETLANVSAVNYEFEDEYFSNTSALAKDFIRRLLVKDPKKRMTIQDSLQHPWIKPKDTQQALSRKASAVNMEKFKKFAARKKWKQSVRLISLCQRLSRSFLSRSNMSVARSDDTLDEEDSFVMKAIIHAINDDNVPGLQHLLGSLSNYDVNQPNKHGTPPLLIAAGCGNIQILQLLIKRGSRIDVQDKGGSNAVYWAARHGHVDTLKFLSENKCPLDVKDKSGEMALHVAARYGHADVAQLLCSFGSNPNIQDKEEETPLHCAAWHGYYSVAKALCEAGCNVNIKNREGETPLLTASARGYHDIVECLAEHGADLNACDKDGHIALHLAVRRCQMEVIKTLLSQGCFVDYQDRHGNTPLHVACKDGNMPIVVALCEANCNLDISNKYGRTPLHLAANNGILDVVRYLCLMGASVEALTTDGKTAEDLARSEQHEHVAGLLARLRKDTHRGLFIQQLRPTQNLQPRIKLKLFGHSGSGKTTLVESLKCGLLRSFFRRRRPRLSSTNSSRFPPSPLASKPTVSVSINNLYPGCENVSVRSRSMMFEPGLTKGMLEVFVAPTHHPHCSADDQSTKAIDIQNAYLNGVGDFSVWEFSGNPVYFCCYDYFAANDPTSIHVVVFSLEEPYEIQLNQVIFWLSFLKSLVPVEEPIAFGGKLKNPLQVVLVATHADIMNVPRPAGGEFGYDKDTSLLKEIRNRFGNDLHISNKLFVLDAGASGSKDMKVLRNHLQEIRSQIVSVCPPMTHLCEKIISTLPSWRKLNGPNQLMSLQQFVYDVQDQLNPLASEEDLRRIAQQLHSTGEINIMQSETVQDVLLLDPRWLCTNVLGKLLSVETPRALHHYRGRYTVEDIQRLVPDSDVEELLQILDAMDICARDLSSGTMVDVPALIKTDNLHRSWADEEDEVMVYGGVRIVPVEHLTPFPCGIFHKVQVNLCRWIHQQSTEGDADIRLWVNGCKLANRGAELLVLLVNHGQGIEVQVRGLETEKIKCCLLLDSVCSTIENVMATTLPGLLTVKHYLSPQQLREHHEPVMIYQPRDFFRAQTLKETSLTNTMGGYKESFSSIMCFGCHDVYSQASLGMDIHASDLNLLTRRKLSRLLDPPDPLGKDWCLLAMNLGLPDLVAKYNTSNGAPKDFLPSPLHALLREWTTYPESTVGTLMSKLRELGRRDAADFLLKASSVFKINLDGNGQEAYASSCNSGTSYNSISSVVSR
Structure (SMILES),inhibition [1] [%],inhibition [2] [%],inhibition [3] [%],inhibition [4] [%],inhibition [5] [%],inhibition [6] [%],inhibition [7] [%],inhibition [8] [%],inhibition [9] [%],inhibition [10] [%],inhibition [11] [%],inhibition [12] [%],inhibition [13] [%],inhibition [14] [%],inhibition [15] [%],inhibition [16] [%],inhibition [17] [%],inhibition [18] [%],inhibition [19] [%],inhibition [20] [%]
CNC(=O)c1cncc(/C=C/c2ccccc2Cl)c1,1.77,0.59,-3.35,0.55,1.05,0.66,-0.89,1.46,5.24,1.01,-4.55,-0.44,2.25,0.11,-3.52,4.17,23.1,6.83,17.6,1.5
CCn1cc(-c2ccnc3[nH]ccc23)c(-c2cccc(NC(=O)Nc3ccc(OCc4ccccc4)cc3)c2)n1,1.12,-1.87,-0.63,-0.39,-0.71,0.57,1.13,0.74,3.68,1.29,2.97,1.33,2.66,-3.14,-3.15,0.36,1.39,-1.1,-0.1,-0.11
CC(C)(CO)CNC(=O)c1ccc2c(c1)/C(=N/Nc1ccc(S(N)(=O)=O)cc1)C(=O)N2,0.07,0.04,1.76,-0.45,-1.03,2.49,2.07,10.3,52.5,5.88,36.6,7.2,42.6,18.8,72.7,0.85,3.37,-0.26,9.44,3.29
